In PubChem BioAssay:
Inconclusive results are not listed. The source made the active and inactive calls.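 The calls were made as follows, unless noted: active = RAM network inhibition above 8.4% in each of two replicates, 3 SD over the compound average; inconclusive = above 8.4% inhibition in only one replicate; inactive = 8.4% inhibition or less in each replicate.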

What was measured:
[1] = Her2 expression decrease, cell viability multiplex – SKBR3 breast tumor cells, AlphaScreen, ATP viability, primary screen (AID 461;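 active = Her2 level under about 52% in both replicate screens, with viability over 70% of control, limit read from the data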;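 as to Her2 level: lower value means less Her2 protein in the cells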;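 as to viability: percent of carrier control wells set as 100% viability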); settings: SKBR3 Her2 protein level, 18-24 h, measured here: SKBR3 viability, ATP luminescence, at 10 µM
[2] = target: Receptor tyrosine-protein kinase erbB-2 (Homo sapiens) (UniProt P04626); test: as above; settings: 18-24 h, at 10 µM, stronger effect = lower value
Chain of Receptor tyrosine-protein kinase erbB-2 (Homo sapiens) (P04626 whole entry, looked up): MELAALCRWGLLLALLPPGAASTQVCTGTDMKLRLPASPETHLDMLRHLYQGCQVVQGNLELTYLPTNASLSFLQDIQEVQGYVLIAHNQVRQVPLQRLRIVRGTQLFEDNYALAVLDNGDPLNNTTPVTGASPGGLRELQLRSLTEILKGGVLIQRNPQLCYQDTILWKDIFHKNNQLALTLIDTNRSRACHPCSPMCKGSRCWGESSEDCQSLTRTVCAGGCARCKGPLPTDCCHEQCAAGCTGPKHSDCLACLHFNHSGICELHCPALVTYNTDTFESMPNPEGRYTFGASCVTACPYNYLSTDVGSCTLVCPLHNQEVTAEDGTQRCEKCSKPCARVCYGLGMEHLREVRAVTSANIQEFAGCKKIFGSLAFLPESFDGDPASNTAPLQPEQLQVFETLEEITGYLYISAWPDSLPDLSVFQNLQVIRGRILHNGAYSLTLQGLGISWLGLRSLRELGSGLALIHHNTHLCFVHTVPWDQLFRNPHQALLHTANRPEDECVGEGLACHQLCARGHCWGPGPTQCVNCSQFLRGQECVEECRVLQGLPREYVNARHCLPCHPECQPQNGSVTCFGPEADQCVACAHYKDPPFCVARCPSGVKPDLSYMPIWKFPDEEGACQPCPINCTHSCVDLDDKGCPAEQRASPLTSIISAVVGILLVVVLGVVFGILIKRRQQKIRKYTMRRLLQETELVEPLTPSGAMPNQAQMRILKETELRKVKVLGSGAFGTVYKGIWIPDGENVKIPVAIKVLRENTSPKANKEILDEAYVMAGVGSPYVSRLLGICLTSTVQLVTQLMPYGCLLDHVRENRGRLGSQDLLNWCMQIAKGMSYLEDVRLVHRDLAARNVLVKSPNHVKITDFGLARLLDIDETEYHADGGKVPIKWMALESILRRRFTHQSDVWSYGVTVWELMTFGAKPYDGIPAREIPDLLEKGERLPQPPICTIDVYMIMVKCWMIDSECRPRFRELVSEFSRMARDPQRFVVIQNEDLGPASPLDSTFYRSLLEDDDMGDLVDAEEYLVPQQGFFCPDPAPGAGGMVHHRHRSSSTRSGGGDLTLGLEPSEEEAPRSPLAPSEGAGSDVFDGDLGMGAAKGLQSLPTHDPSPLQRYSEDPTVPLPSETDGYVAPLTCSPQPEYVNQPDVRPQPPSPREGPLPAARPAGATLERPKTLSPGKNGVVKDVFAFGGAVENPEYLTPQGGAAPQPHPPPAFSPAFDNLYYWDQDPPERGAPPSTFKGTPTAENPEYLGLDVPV

[3] = reduced viability of SK-BR-3 breast cancer cells – cell-based, 24 h, human, pilot screen (AID 572;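 active = viability at or below 10% of carrier control in both of two separate runs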;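 also: compound exposure lasted between 18 and 24 h rather than exactly 24 h; 100% = carrier-treated control wells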); settings: SK-BR-3 viability, CellTiter-Glo luminescence, at 10 µM, stronger effect = lower value
[4] = HUVEC growth inhibition – cell-based, human, primary screen (AID 575;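 active = viability at or below 30% in both replicate assays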;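 also: 100% = median of untreated cell wells with 0.1% DMSO on each plate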); settings: HUVEC proliferation, CellTiter-Glo luminescence, 72 h; at 10 µM; stronger effect = lower value
[5] = H69AR cell proliferation blockers – human, duplicate replicates, primary screen (AID 580;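 active = viability at or under a set limit in both replicates, limit being median viability minus 3 SD, cut at about 48% in these data, passing the limit was not always enough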;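 also: 100% = mean luminescence of untreated wells and 0% = no signal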); settings: H69AR lung tumor cells viability, ATP luminescence, 72 h; at 10 µM; stronger effect = lower value
[6] = MRP1 drug-resistance reversers in H69AR cells – cell-based, doxorubicin co-treatment, pilot screen (AID 601;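 active = viability loss from added drug above about 55%, and viability with drug at most 40%, in both replicates, limit read from the data, passing the limit was not always enough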); settings: CellTiter-Glo, 72 h, at 10 µM; for differential viability (reversal): stronger effect = higher value
[7] = yeast transport mutant growth inhibition pilot in 384-well plates, post-Golgi transport modulator project (AID 636; in the data active = inhibition above about 31%); settings: absorbance 615 nm, about 18 h, stronger effect = higher value
[8] = growth suppression of yeast trafficking mutant, preliminary HTS, modulators of trafficking downstream of Golgi apparatus project, 1536-format plate, OD 615 nm (AID 637; in the data active = inhibition above about 30%); settings: yeast transport mutant growth, absorbance 615 nm, 18 h; stronger effect = higher value
[9] = S. cerevisiae growth inhibition in permissive medium (OD615), pilot counter-assay for S. cerevisiae lifespan shortening project, permissive growth control (AID 705;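 active = growth inhibition above 25% in both replicates, a cutoff set 3 SD above the mean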); settings: OD615, 24 h, at 10 µM, stronger effect = higher value
[10] = S. cerevisiae growth inhibition in restrictive medium, OD615, pilot screen, restrictive growth control, yeast lifespan reduction project (AID 706;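 active = growth inhibition above a set limit, 3 SD over mean compound inhibition, in both replicates, cut at about 43% in these data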;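 also: modified DeaD lifespan yeast strain shifted to restrictive glucose medium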); settings: OD615, 48 h, at 10 µM, stronger effect = higher value
[11] = doxorubicin toxicity protection in MRP-1 cells – H69AR cells, CellTiter-Glo, duplicate, MRP-1 activator project, pilot screen (AID 807;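 active = viability increase at or above a cutoff of the median across tested compounds plus 3 SD, cut at about 8.5% in these data, passing the limit was not always enough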;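 also: compound pretreatment 18-22 h then 72 h combined with doxorubicin; 0% = doxorubicin alone and 100% = vehicle without doxorubicin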); settings: H69AR viability with doxorubicin, CellTiter-Glo luminescence; at 10 µM; stronger effect = higher value
[12] = viability of HCT116 without oncogenic beta-catenin – human colon tumor cells, pilot screen (AID 823;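 active = cell viability at or below a set limit in both duplicate runs, the limit being the all-compound median minus 4 SD, cut at about 23% in these data, passing the limit was not always enough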;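 also: 0% = wells killed by 20 µM Hyamine and 100% = untreated DMSO cell wells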); settings: HCT116 beta-catenin knockout viability, CellTiter-Glo, 60 h; at 10 µM; stronger effect = lower value
[13] = viability of PTEN-null HCT116 cells – cell-based, HCT116 clonal line, CellTiter-Glo, pilot screen (AID 824;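 active = viability at or below 27.92% in each of two runs, the all-compound median minus 4 SD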;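 also: 0% = 20 µM Hyamine control and 100% = vehicle cell control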); settings: HCT116 PTEN-deleted viability, 60 h, at 10 µM, stronger effect = lower value
[14] = RAM pathway blockade in budding yeast – dse1pr::URA3 reporter, 5-FOA selection, pilot screen (AID 869;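 active = inhibition over a set limit, the all-compound mean plus 3 SD, in both replicate runs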;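 also: 0% = DMSO wells with no growth and 100% = 10 µM 1-NA-PP1 with full growth; RAM network block rescues cells from 5-FOA so hits raise OD615 growth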); settings: S. cerevisiae dse1pr::URA3 5-FOA growth, OD615, 2 d; at 10 µM; stronger effect = higher value; strain carries analog-sensitive mutant Cbk1 kinase
[15] = RAM signaling pathway blockade in yeast – S. cerevisiae, Pdr1DBD-CYC8 efflux-inhibited sensitized strain, primary screen (AID 1298);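 also: 0% = DMSO untreated cells without growth and 100% = 10 µM 1-NA-PP1 full growth; higher means more yeast growth rescued from 5-FOA killing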; settings: S. cerevisiae cbk1-as DSE1-URA3 strain, 5-FOA growth OD615, 2 d; at 50 µM; stronger effect = higher value
[16] = H69AR cells + 2 uM doxorubicin, measured here: viability with 2 uM doxorubicin, stronger effect = lower value
[17] = H69AR cells, compound alone cytotoxicity

Compound	viability [1]	Her2 level [2]	viability [3]	viability [4]	viability [5]	differential viability (reversal) ([6]; H69AR cells + 2 uM doxorubicin)	viability [6, 16]	viability [6, 17]	inhibition [7]	inhibition [8]	growth inhibition [9]	growth inhibition [10]	viability increase [11]	viability [12]	viability [13]	inhibition [14]	RAM network inhibition [15]
Cc1c(C(=O)NC2CC2)oc2ccc(S(=O)(=O)N3CCCCCC3)cc12	81.5%	106% (inactive)	81.5% (inactive)	96.8% (inactive)	83% (inactive)	-14.2% (inactive)	97.1%	83%	-0.81% (inactive)	3.44% (inactive)	-7.49% (inactive)	6.7% (inactive)	3.84% (inactive)	92.9% (inactive)	90.8% (inactive)	0.26% (inactive)	4.34% (inactive)
COc1ccccc1S(=O)(=O)Cc1ccc(C(=O)N2CCN(c3ccccn3)CC2)o1	101%	84.5% (inactive)	101% (inactive)	87.8% (inactive)	88.9% (inactive)	6.81% (inactive)	82.1%	88.9%	-3.47% (inactive)	-1.97% (inactive)	-6.28% (inactive)	-10.3% (inactive)	-1.97% (inactive)	92.8% (inactive)	85.1% (inactive)	0.76% (inactive)	0.78% (inactive)
O=C(NCCCN1CCOCC1)c1ccc(CS(=O)(=O)c2c(Cl)cccc2Cl)o1	90.5%	102% (inactive)	90.5% (inactive)	88.8% (inactive)	92.3% (inactive)	-2.01% (inactive)	94.3%	92.3%	-0.67% (inactive)	-0.5% (inactive)	-11.8% (inactive)	-17.8% (inactive)	-1.26% (inactive)	101% (inactive)	92.3% (inactive)	1.61% (inactive)	5% (inactive)
CN1CCN(Cc2nc3c(c(=O)n(C)c(=O)n3C)n2Cc2ccccc2Cl)CC1	80.5%	97.5% (inactive)	80.5% (inactive)	86.5% (inactive)	86.9% (inactive)	7.12% (inactive)	79.8%	86.9%	-5.07% (inactive)	-2.17% (inactive)	-5.17% (inactive)	-14.4% (inactive)	-2.56% (inactive)	91.8% (inactive)	91.3% (inactive)	1.5% (inactive)	4.45% (inactive)
CC(C)CCN(C)C1CCN(S(=O)(=O)c2ccc(F)cc2)CC1	87%	104% (inactive)	87% (inactive)	107% (inactive)	81% (inactive)	-10.5% (inactive)	91.6%	81%	-1.87% (inactive)	-4.33% (inactive)	-7.46% (inactive)	10.4% (inactive)	-2.68% (inactive)	97.6% (inactive)	98.5% (inactive)	0.875% (inactive)	4.65% (inactive)
O=C(c1ccco1)N1CCN(C2=NS(=O)(=O)c3ccccc32)CC1	104%	142% (inactive)	104% (inactive)	99.1% (inactive)	94.8% (inactive)	3.94% (inactive)	90.8%	94.8%	-1.69% (inactive)	-12.7% (inactive)	-13.5% (inactive)	-1.96% (inactive)	-2.12% (inactive)	93.1% (inactive)	96.3% (inactive)	0.41% (inactive)	6.34% (inactive)
CCCCS(=O)(=O)NC1=NCN(CCOC(=O)c2ccccc2)CN1	95.5%	84.5% (inactive)	95.5% (inactive)	104% (inactive)	102% (inactive)	14.3% (inactive)	87.6%	102%	-3.6% (inactive)	2.58% (inactive)	-8.81% (inactive)	-6.13% (inactive)	-2.67% (inactive)	91.8% (inactive)	93.2% (inactive)	0.005% (inactive)	0.98% (inactive)
CCOCCCNC(=O)Cn1cc2c(n1)CCCCC2	114%	104% (inactive)	114% (inactive)	109% (inactive)	103% (inactive)	6.04% (inactive)	96.8%	103%	1.03% (inactive)	2.67% (inactive)	-3.18% (inactive)	-3.17% (inactive)	-0.62% (inactive)	100% (inactive)	99.9% (inactive)	2.07% (inactive)	3.72% (inactive)
COc1ccc(S(=O)(=O)Nc2ccc(F)c(Cl)c2)cc1OC	97.5%	93.5% (inactive)	97.5% (inactive)	106% (inactive)	96.6% (inactive)	4.3% (inactive)	92.3%	96.6%	-2.21% (inactive)	-10.2% (inactive)	-15.3% (inactive)	4.31% (inactive)	-1.4% (inactive)	86.3% (inactive)	87.6% (inactive)	0.595% (inactive)	1.81% (inactive)
CCOc1ccc(-c2cc(CCCC(=O)N3CCN(c4ccc(OC)cc4)CC3)no2)cc1	85%	104% (inactive)	85% (inactive)	77.8% (inactive)	67.7% (inactive)	-2.52% (inactive)	70.2%	67.7%	4.1% (inactive)	-2.67% (inactive)	2.23% (inactive)	1.43% (inactive)	-3.39% (inactive)	81.7% (inactive)	82.5% (inactive)	2.54% (inactive)	8.59% (inactive)
